{"source": "the supplement of paper PMC4466140", "data": [{"target": "ScBbc1", "assay": "SPOT peptide array binding signal intensity (averaged, normalized) (arbitrary units (background-subtracted, floor 0; scale differs between SH3 domains)); higher = stronger binding of the SH3 domain to the peptide", "procedure,_shortened": "(§1)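 To measure binding, SH3 domains from four yeast species were fused to GST, expressed in E. coli BL21(DE3) and purified on glutathione Sepharose. Each domain was incubated at 10 μg/ml overnight at 4°C on cellulose membranes with synthetic 15-mer peptides whose cysteines were replaced by serines. Anti-GST antibody, an HRP anti-mouse secondary and luminol were used for detection, and images were quantified with Genespotter. Reported binding signal is normalized, background-subtracted spot intensity averaged over replicates, in arbitrary units that differ between domains.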", "values": [{"binder": "VFQFQMPTTPISTKM", "SPOT peptide array binding signal intensity": "≤ 0"}]}, {"target": "ScBem1-D1", "assay": "SPOT peptide array binding signal intensity (averaged, normalized) (arbitrary units (background-subtracted, floor 0; scale differs between SH3 domains)); higher = stronger binding of the SH3 domain to the peptide", "procedure,_shortened": "as §1", "values": [{"binder": "VFQFQMPTTPISTKM", "SPOT peptide array binding signal intensity": 1}]}, {"target": "ScBzz1-D1", "assay": "SPOT peptide array binding signal intensity (averaged, normalized) (arbitrary units (background-subtracted, floor 0; scale differs between SH3 domains)); higher = stronger binding of the SH3 domain to the peptide", "procedure,_shortened": "as §1", "values": [{"binder": "VFQFQMPTTPISTKM", "SPOT peptide array binding signal intensity": 10}]}, {"target": "ScBzz1-D2", "assay": "SPOT peptide array binding signal intensity (averaged, normalized) (arbitrary units (background-subtracted, floor 0; scale differs between SH3 domains)); higher = stronger binding of the SH3 domain to the peptide", "procedure,_shortened": "as §1", "values": [{"binder": "VFQFQMPTTPISTKM", "SPOT peptide array binding signal intensity": 25}]}, {"target": "ScCyk3", "assay": "SPOT peptide array binding signal intensity (averaged, normalized) (arbitrary units (background-subtracted, floor 0; scale differs between SH3 domains)); higher = stronger binding of the SH3 domain to the peptide", "procedure,_shortened": "as §1", "values": [{"binder": "VFQFQMPTTPISTKM", "SPOT peptide array binding signal intensity": 13}]}, {"target": "ScFus1", "assay": "SPOT peptide array binding signal intensity (averaged, normalized) (arbitrary units (background-subtracted, floor 0; scale differs between SH3 domains)); higher = stronger binding of the SH3 domain to the peptide", "procedure,_shortened": "as §1", "values": [{"binder": "VFQFQMPTTPISTKM", "SPOT peptide array binding signal intensity": 327}]}, {"target": "ScHof1", "assay": "SPOT peptide array binding signal intensity (averaged, normalized) (arbitrary units (background-subtracted, floor 0; scale differs between SH3 domains)); higher = stronger binding of the SH3 domain to the peptide", "procedure,_shortened": "as §1", "values": [{"binder": "VFQFQMPTTPISTKM", "SPOT peptide array binding signal intensity": "≤ 0"}]}, {"target": "ScHse1", "assay": "SPOT peptide array binding signal intensity (averaged, normalized) (arbitrary units (background-subtracted, floor 0; scale differs between SH3 domains)); higher = stronger binding of the SH3 domain to the peptide", "procedure,_shortened": "as §1", "values": [{"binder": "VFQFQMPTTPISTKM", "SPOT peptide array binding signal intensity": 254}]}, {"target": "ScLsb1", "assay": "SPOT peptide array binding signal intensity (averaged, normalized) (arbitrary units (background-subtracted, floor 0; scale differs between SH3 domains)); higher = stronger binding of the SH3 domain to the peptide", "procedure,_shortened": "as §1", "values": [{"binder": "VFQFQMPTTPISTKM", "SPOT peptide array binding signal intensity": 46.5}]}, {"target": "ScLsb2", "assay": "SPOT peptide array binding signal intensity (averaged, normalized) (arbitrary units (background-subtracted, floor 0; scale differs between SH3 domains)); higher = stronger binding of the SH3 domain to the peptide", "procedure,_shortened": "as §1", "values": [{"binder": "VFQFQMPTTPISTKM", "SPOT peptide array binding signal intensity": "≤ 0"}]}, {"target": "ScLsb3", "assay": "SPOT peptide array binding signal intensity (averaged, normalized) (arbitrary units (background-subtracted, floor 0; scale differs between SH3 domains)); higher = stronger binding of the SH3 domain to the peptide", "procedure,_shortened": "as §1", "values": [{"binder": "VFQFQMPTTPISTKM", "SPOT peptide array binding signal intensity": 282}]}, {"target": "ScLsb4", "assay": "SPOT peptide array binding signal intensity (averaged, normalized) (arbitrary units (background-subtracted, floor 0; scale differs between SH3 domains)); higher = stronger binding of the SH3 domain to the peptide", "procedure,_shortened": "as §1", "values": [{"binder": "VFQFQMPTTPISTKM", "SPOT peptide array binding signal intensity": 124}]}, {"target": "ScMyo3", "assay": "SPOT peptide array binding signal intensity (averaged, normalized) (arbitrary units (background-subtracted, floor 0; scale differs between SH3 domains)); higher = stronger binding of the SH3 domain to the peptide", "procedure,_shortened": "as §1", "values": [{"binder": "VFQFQMPTTPISTKM", "SPOT peptide array binding signal intensity": 20.8}]}, {"target": "ScMyo5", "assay": "SPOT peptide array binding signal intensity (averaged, normalized) (arbitrary units (background-subtracted, floor 0; scale differs between SH3 domains)); higher = stronger binding of the SH3 domain to the peptide", "procedure,_shortened": "as §1", "values": [{"binder": "VFQFQMPTTPISTKM", "SPOT peptide array binding signal intensity": 8}]}, {"target": "ScNbp2", "assay": "SPOT peptide array binding signal intensity (averaged, normalized) (arbitrary units (background-subtracted, floor 0; scale differs between SH3 domains)); higher = stronger binding of the SH3 domain to the peptide", "procedure,_shortened": "as §1", "values": [{"binder": "VFQFQMPTTPISTKM", "SPOT peptide array binding signal intensity": 636}]}, {"target": "ScPex13", "assay": "SPOT peptide array binding signal intensity (averaged, normalized) (arbitrary units (background-subtracted, floor 0; scale differs between SH3 domains)); higher = stronger binding of the SH3 domain to the peptide", "procedure,_shortened": "as §1", "values": [{"binder": "VFQFQMPTTPISTKM", "SPOT peptide array binding signal intensity": 186}]}, {"target": "ScRvs167", "assay": "SPOT peptide array binding signal intensity (averaged, normalized) (arbitrary units (background-subtracted, floor 0; scale differs between SH3 domains)); higher = stronger binding of the SH3 domain to the peptide", "procedure,_shortened": "as §1", "values": [{"binder": "VFQFQMPTTPISTKM", "SPOT peptide array binding signal intensity": 11.8}]}, {"target": "ScSho1", "assay": "SPOT peptide array binding signal intensity (averaged, normalized) (arbitrary units (background-subtracted, floor 0; scale differs between SH3 domains)); higher = stronger binding of the SH3 domain to the peptide", "procedure,_shortened": "as §1", "values": [{"binder": "VFQFQMPTTPISTKM", "SPOT peptide array binding signal intensity": 530}]}, {"target": "ScSla1-D1-D2", "assay": "SPOT peptide array binding signal intensity (averaged, normalized) (arbitrary units (background-subtracted, floor 0; scale differs between SH3 domains)); higher = stronger binding of the SH3 domain to the peptide", "procedure,_shortened": "as §1", "values": [{"binder": "VFQFQMPTTPISTKM", "SPOT peptide array binding signal intensity": 245}]}, {"target": "ScSla1-D3", "assay": "SPOT peptide array binding signal intensity (averaged, normalized) (arbitrary units (background-subtracted, floor 0; scale differs between SH3 domains)); higher = stronger binding of the SH3 domain to the peptide", "procedure,_shortened": "as §1", "values": [{"binder": "VFQFQMPTTPISTKM", "SPOT peptide array binding signal intensity": 228}]}, {"target": "SpAbp1-D1", "assay": "SPOT peptide array binding signal intensity (averaged, normalized) (arbitrary units (background-subtracted, floor 0; scale differs between SH3 domains)); higher = stronger binding of the SH3 domain to the peptide", "procedure,_shortened": "as §1", "values": [{"binder": "VFQFQMPTTPISTKM", "SPOT peptide array binding signal intensity": 21}]}, {"target": "SpBbc1", "assay": "SPOT peptide array binding signal intensity (averaged, normalized) (arbitrary units (background-subtracted, floor 0; scale differs between SH3 domains)); higher = stronger binding of the SH3 domain to the peptide", "procedure,_shortened": "as §1", "values": [{"binder": "VFQFQMPTTPISTKM", "SPOT peptide array binding signal intensity": 2.5}]}, {"target": "SpBzz1-D1", "assay": "SPOT peptide array binding signal intensity (averaged, normalized) (arbitrary units (background-subtracted, floor 0; scale differs between SH3 domains)); higher = stronger binding of the SH3 domain to the peptide", "procedure,_shortened": "as §1", "values": [{"binder": "VFQFQMPTTPISTKM", "SPOT peptide array binding signal intensity": 324}]}, {"target": "SpBzz1-D2", "assay": "SPOT peptide array binding signal intensity (averaged, normalized) (arbitrary units (background-subtracted, floor 0; scale differs between SH3 domains)); higher = stronger binding of the SH3 domain to the peptide", "procedure,_shortened": "as §1", "values": [{"binder": "VFQFQMPTTPISTKM", "SPOT peptide array binding signal intensity": 4.25}]}, {"target": "SpCyk3", "assay": "SPOT peptide array binding signal intensity (averaged, normalized) (arbitrary units (background-subtracted, floor 0; scale differs between SH3 domains)); higher = stronger binding of the SH3 domain to the peptide", "procedure,_shortened": "as §1", "values": [{"binder": "VFQFQMPTTPISTKM", "SPOT peptide array binding signal intensity": 4}]}, {"target": "SpHof1", "assay": "SPOT peptide array binding signal intensity (averaged, normalized) (arbitrary units (background-subtracted, floor 0; scale differs between SH3 domains)); higher = stronger binding of the SH3 domain to the peptide", "procedure,_shortened": "as §1", "values": [{"binder": "VFQFQMPTTPISTKM", "SPOT peptide array binding signal intensity": 52.5}]}, {"target": "SpHof1-2", "assay": "SPOT peptide array binding signal intensity (averaged, normalized) (arbitrary units (background-subtracted, floor 0; scale differs between SH3 domains)); higher = stronger binding of the SH3 domain to the peptide", "procedure,_shortened": "as §1", "values": [{"binder": "VFQFQMPTTPISTKM", "SPOT peptide array binding signal intensity": 36.5}]}, {"target": "SpHof1-3", "assay": "SPOT peptide array binding signal intensity (averaged, normalized) (arbitrary units (background-subtracted, floor 0; scale differs between SH3 domains)); higher = stronger binding of the SH3 domain to the peptide", "procedure,_shortened": "as §1", "values": [{"binder": "VFQFQMPTTPISTKM", "SPOT peptide array binding signal intensity": 18.5}]}, {"target": "SpHse1", "assay": "SPOT peptide array binding signal intensity (averaged, normalized) (arbitrary units (background-subtracted, floor 0; scale differs between SH3 domains)); higher = stronger binding of the SH3 domain to the peptide", "procedure,_shortened": "as §1", "values": [{"binder": "VFQFQMPTTPISTKM", "SPOT peptide array binding signal intensity": 456}]}, {"target": "SpLsb1", "assay": "SPOT peptide array binding signal intensity (averaged, normalized) (arbitrary units (background-subtracted, floor 0; scale differs between SH3 domains)); higher = stronger binding of the SH3 domain to the peptide", "procedure,_shortened": "as §1", "values": [{"binder": "VFQFQMPTTPISTKM", "SPOT peptide array binding signal intensity": 4.5}]}, {"target": "SpLsb4", "assay": "SPOT peptide array binding signal intensity (averaged, normalized) (arbitrary units (background-subtracted, floor 0; scale differs between SH3 domains)); higher = stronger binding of the SH3 domain to the peptide", "procedure,_shortened": "as §1", "values": [{"binder": "VFQFQMPTTPISTKM", "SPOT peptide array binding signal intensity": 349}]}, {"target": "SpMyo1", "assay": "SPOT peptide array binding signal intensity (averaged, normalized) (arbitrary units (background-subtracted, floor 0; scale differs between SH3 domains)); higher = stronger binding of the SH3 domain to the peptide", "procedure,_shortened": "as §1", "values": [{"binder": "VFQFQMPTTPISTKM", "SPOT peptide array binding signal intensity": 85.5}]}, {"target": "SpNbp2", "assay": "SPOT peptide array binding signal intensity (averaged, normalized) (arbitrary units (background-subtracted, floor 0; scale differs between SH3 domains)); higher = stronger binding of the SH3 domain to the peptide", "procedure,_shortened": "as §1", "values": [{"binder": "VFQFQMPTTPISTKM", "SPOT peptide array binding signal intensity": 272}]}, {"target": "SpPex13", "assay": "SPOT peptide array binding signal intensity (averaged, normalized) (arbitrary units (background-subtracted, floor 0; scale differs between SH3 domains)); higher = stronger binding of the SH3 domain to the peptide", "procedure,_shortened": "as §1", "values": [{"binder": "VFQFQMPTTPISTKM", "SPOT peptide array binding signal intensity": 124}]}, {"target": "SpRvs167", "assay": "SPOT peptide array binding signal intensity (averaged, normalized) (arbitrary units (background-subtracted, floor 0; scale differs between SH3 domains)); higher = stronger binding of the SH3 domain to the peptide", "procedure,_shortened": "as §1", "values": [{"binder": "VFQFQMPTTPISTKM", "SPOT peptide array binding signal intensity": 27}]}, {"target": "SpSla1-D1-D2", "assay": "SPOT peptide array binding signal intensity (averaged, normalized) (arbitrary units (background-subtracted, floor 0; scale differs between SH3 domains)); higher = stronger binding of the SH3 domain to the peptide", "procedure,_shortened": "as §1", "values": [{"binder": "VFQFQMPTTPISTKM", "SPOT peptide array binding signal intensity": 3}]}, {"target": "SpSla1-D3", "assay": "SPOT peptide array binding signal intensity (averaged, normalized) (arbitrary units (background-subtracted, floor 0; scale differs between SH3 domains)); higher = stronger binding of the SH3 domain to the peptide", "procedure,_shortened": "as §1", "values": [{"binder": "VFQFQMPTTPISTKM", "SPOT peptide array binding signal intensity": 297}]}]}
